{"source": "PubChem BioAssay", "note": "Activity calls are given as the source filed them.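 How the source made its calls, unless noted: active means growth inhibition above 50% at the single 2 µM test dose, taken to imply half-maximal potency below 2 µM; inactive means the rest.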"}
{"experiment": "antimalarial activity against Dd2 strain (AID 2302);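 further: 0% = DMSO untreated growth and 100% = chloroquine plus artemisinin killed control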", "conditions": "P. falciparum Dd2 in RBCs, LDH growth readout, 72 h; at 2 µM; hits give high values"}
{"smiles": "Cc1nc(-c2nc(NCc3ccncc3)ncc2-c2ccsc2)sc1C", "growth inhibition": "83% (active)"}
{"smiles": "CN(Cc1ccccc1)C1CCN(c2cc(NC(=O)c3cccc(F)c3)ccn2)CC1", "growth inhibition": "3% (inactive)"}
{"smiles": "FC(F)(F)c1ccc2nc(-c3ccc(-c4cccc(CN5CCC(CCN6CCCCC6)CC5)c4)cc3)[nH]c2c1", "growth inhibition": "96% (active)"}
{"smiles": "COCCCNC(=O)C1CCN(C(c2ccc(Cl)cc2)c2ccc(Cl)cc2)CC1", "growth inhibition": "63% (active)"}
{"smiles": "NOCCCOc1ccccc1", "growth inhibition": "-4% (inactive)"}
{"smiles": "Cc1ccc(-c2ccc(NC(=O)N3CCc4cc(Br)c(N5CCN(C)CC5)cc43)cc2)cn1", "growth inhibition": "16% (inactive)"}
{"smiles": "CCC(C)(C)c1ccc(OCCCC(=O)Nc2ccc(Cl)c([N+](=O)[O-])c2)c(C(C)(C)CC)c1", "growth inhibition": "88% (active)"}
{"smiles": "C=C(C)C1CC=C(CN2CCC(N3CCc4cc(NC(=O)c5cc(C)on5)ccc43)C2)CC1", "note": "(stereo not drawn)", "growth inhibition": "95% (active)"}
{"smiles": "NC(=O)c1ccsc1NC(=O)CNC(c1ccc(F)cc1)c1cccs1", "note": "(stereo not drawn)", "growth inhibition": "71% (active)"}
{"smiles": "COc1ccc(NC(=O)Nc2ccc(-c3ccncc3)c(C(F)(F)F)c2)cc1N1CCN(C)CC1", "growth inhibition": "62% (active)"}
{"smiles": "Nc1nc(N)c2c(CCc3ccc(Cl)c(Cl)c3)cccc2n1", "growth inhibition": "83% (active)"}
{"smiles": "CC(C)(C)c1ccc(CNCC(C)(C)c2nc(-c3ccc(Cl)c(O)c3)c(-c3ccnc(N)n3)[nH]2)cc1", "growth inhibition": "54% (active)"}
{"smiles": "COc1ccc(Nc2nccc(-c3ccc(NC(=O)c4cc5cc(F)ccc5[nH]4)cc3)n2)cc1", "growth inhibition": "26% (inactive)"}
{"smiles": "CC(C)N(Cc1ccc(-c2ccc(C(F)(F)F)cc2)cc1)C(=O)Cn1c(CCc2cccc(F)c2F)cc(=O)c2ccc(CCCN3CCCCC3)cc21", "growth inhibition": "82% (active)"}
{"smiles": "O=C(Nc1cccc(CN2CCCN(Cc3ccc(O)cc3)CC2)c1)c1cc2ccccc2s1", "growth inhibition": "90% (active)"}
{"smiles": "O=C(Nc1ccc(OC2CCN(Cc3ccccc3)CC2)c(Cl)c1)c1ccc(F)cc1", "growth inhibition": "92% (active)"}
{"smiles": "CCN(CC)CCNc1ccnc2[nH]c3ccc(I)cc3c12", "growth inhibition": "95% (active)"}
{"smiles": "CN(C)c1nc2cc(-n3cnc4cc(-c5ccc(Cl)cc5)sc4c3=O)ccc2n1CCCN1CCCC1", "growth inhibition": "73% (active)"}
{"smiles": "Cc1[nH]c2ccccc2c(=O)c1Br", "growth inhibition": "84% (active)"}
{"smiles": "O=C(/C=C/c1ccc(Cl)c(Cl)c1)NCCCCCCN1CCN(C(=O)Nc2cccc(Cl)c2)CC1", "growth inhibition": "2% (inactive)"}
{"smiles": "Cc1cccc2[nH]c(-c3ccc(-c4cccc(CN5CCN(c6ccncc6)CC5)c4)cc3)nc12", "growth inhibition": "99% (active)"}
{"smiles": "CCCCc1cc(N2CCC(NC(C)=O)C2)nc(Nc2ccc(C)cc2)n1", "note": "(stereo not drawn)", "growth inhibition": "1% (inactive)"}
{"smiles": "CCOC(=O)CNC(=O)N(CCN(Cc1ccccc1)C(=O)NCC(=O)OCC)Cc1ccccc1", "growth inhibition": "-1% (inactive)"}
{"smiles": "Cc1cccc2[nH]c(-c3cc(-c4cccc(Cl)c4)cnc3N)nc12", "growth inhibition": "99% (active)"}
{"smiles": "c1ccc(-c2ccc(-c3csc(Nc4ccncc4)n3)cc2)cc1", "growth inhibition": "97% (active)"}
{"smiles": "CC(C)N(CCOc1ccc2c(c1)N(C(=O)Nc1ccc(Cl)c(Cl)c1)CC2)C(C)C", "growth inhibition": "39% (inactive)"}
{"smiles": "Cn1c(/C=C/C(=O)NC2CCC(CCN3CCc4ccc(C#N)cc4CC3)CC2)cc2ccccc21", "note": "(stereo not drawn)", "growth inhibition": "29% (inactive)"}
{"smiles": "Cc1ccc(NC(=O)c2ccc3ncccc3c2)cc1OC1CCN(Cc2ccc(F)cc2)C1", "note": "(stereo not drawn)", "growth inhibition": "28% (inactive)"}
{"smiles": "CCc1nc(N)nc(N)c1-c1ccc(F)cc1", "growth inhibition": "-3% (inactive)"}
{"smiles": "Cc1cc(NCCC(=O)NCCOc2ccccc2)nc(NCCOc2ccccc2)n1", "growth inhibition": "20% (inactive)"}
{"smiles": "CCNc1cc(C)nc(Nc2ccccc2)n1", "growth inhibition": "8% (inactive)"}
{"smiles": "Cc1cc(N(C)CCCN2CCCCC2)nc(Nc2ccc(Cl)cc2)n1", "growth inhibition": "82% (active)"}
{"smiles": "CC(C)(C)Oc1ccc(CC2NC3(C(=O)N(Cc4ccc(C(C)(C)C)cc4)c4ccccc43)C3C(=O)N(c4ccc(Br)cc4)C(=O)C23)cc1", "note": "(stereo not drawn)", "growth inhibition": "94% (active)"}
{"smiles": "Cc1ccc2[nH]c(C3CCCNC3)c(-c3ccncc3)c2c1", "note": "(stereo not drawn)", "growth inhibition": "22% (inactive)"}
{"smiles": "Cn1nc(-c2cccc(CNC3CCc4ccccc43)c2)c2cnc(NCCCN3CCCC3)nc21", "note": "(stereo not drawn)", "growth inhibition": "15% (inactive)"}
{"smiles": "Cc1ccc2c(c1)c(-c1ccccc1)c(-c1ccccc1)n2CC(O)CN1CCN(CC=Cc2ccccc2)CC1", "note": "(stereo not drawn)", "growth inhibition": "98% (active)"}
{"smiles": "O=C(CCN1CCCCC1)Nc1ccc(Nc2nccc(NCC(O)c3ccccc3)n2)cc1", "note": "(stereo not drawn)", "growth inhibition": "60% (active)"}
{"smiles": "CCc1ccc(N2C(=O)C3C(Cc4ccc(OC(C)(C)C)cc4)NC4(C(=O)N(Cc5ccccc5)c5ccc(F)cc54)C3C2=O)cc1", "note": "(stereo not drawn)", "growth inhibition": "49% (inactive)"}
{"smiles": "CCC[C@@H]([C@@H](CC1CCCCC1)C(=O)N[C@H](C(=O)Nc1nccs1)[C@H](C)O)N(O)C=O", "growth inhibition": "75% (active)"}
{"experiment": "human hepatoma cell viability loss – ATP luminescence, cytotoxicity control for P. falciparum antimalarial project, primary screen (AID 2303;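 active means inhibition above 50%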;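 further: 0% = DMSO wells and 100% = digitonin-killed cells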)", "conditions": "HepG2 viability, 24-48 h, at 10 µM, hits give high values"}
{"smiles": "Cc1nc(-c2nc(NCc3ccncc3)ncc2-c2ccsc2)sc1C", "inhibition": "8% (inactive)"}
{"smiles": "CN(Cc1ccccc1)C1CCN(c2cc(NC(=O)c3cccc(F)c3)ccn2)CC1", "inhibition": "2% (inactive)"}
{"smiles": "FC(F)(F)c1ccc2nc(-c3ccc(-c4cccc(CN5CCC(CCN6CCCCC6)CC5)c4)cc3)[nH]c2c1", "inhibition": "100% (active)"}
{"smiles": "COCCCNC(=O)C1CCN(C(c2ccc(Cl)cc2)c2ccc(Cl)cc2)CC1", "inhibition": "5% (inactive)"}
{"smiles": "NOCCCOc1ccccc1", "inhibition": "20% (inactive)"}
{"smiles": "Cc1ccc(-c2ccc(NC(=O)N3CCc4cc(Br)c(N5CCN(C)CC5)cc43)cc2)cn1", "inhibition": "86% (active)"}
{"smiles": "CCC(C)(C)c1ccc(OCCCC(=O)Nc2ccc(Cl)c([N+](=O)[O-])c2)c(C(C)(C)CC)c1", "inhibition": "-1% (inactive)"}
{"smiles": "C=C(C)C1CC=C(CN2CCC(N3CCc4cc(NC(=O)c5cc(C)on5)ccc43)C2)CC1", "note": "(stereo not drawn)", "inhibition": "26% (inactive)"}
{"smiles": "NC(=O)c1ccsc1NC(=O)CNC(c1ccc(F)cc1)c1cccs1", "note": "(stereo not drawn)", "inhibition": "31% (inactive)"}
{"smiles": "COc1ccc(NC(=O)Nc2ccc(-c3ccncc3)c(C(F)(F)F)c2)cc1N1CCN(C)CC1", "inhibition": "5% (inactive)"}
{"smiles": "Nc1nc(N)c2c(CCc3ccc(Cl)c(Cl)c3)cccc2n1", "inhibition": "51% (active)"}
{"smiles": "CC(C)(C)c1ccc(CNCC(C)(C)c2nc(-c3ccc(Cl)c(O)c3)c(-c3ccnc(N)n3)[nH]2)cc1", "inhibition": "28% (inactive)"}
{"smiles": "COc1ccc(Nc2nccc(-c3ccc(NC(=O)c4cc5cc(F)ccc5[nH]4)cc3)n2)cc1", "inhibition": "21% (inactive)"}
{"smiles": "CC(C)N(Cc1ccc(-c2ccc(C(F)(F)F)cc2)cc1)C(=O)Cn1c(CCc2cccc(F)c2F)cc(=O)c2ccc(CCCN3CCCCC3)cc21", "inhibition": "99% (active)"}
{"smiles": "O=C(Nc1cccc(CN2CCCN(Cc3ccc(O)cc3)CC2)c1)c1cc2ccccc2s1", "inhibition": "27% (inactive)"}
{"smiles": "O=C(Nc1ccc(OC2CCN(Cc3ccccc3)CC2)c(Cl)c1)c1ccc(F)cc1", "inhibition": "30% (inactive)"}
{"smiles": "CCN(CC)CCNc1ccnc2[nH]c3ccc(I)cc3c12", "inhibition": "14% (inactive)"}
{"smiles": "CN(C)c1nc2cc(-n3cnc4cc(-c5ccc(Cl)cc5)sc4c3=O)ccc2n1CCCN1CCCC1", "inhibition": "99% (active)"}
{"smiles": "Cc1[nH]c2ccccc2c(=O)c1Br", "inhibition": "2% (inactive)"}
{"smiles": "O=C(/C=C/c1ccc(Cl)c(Cl)c1)NCCCCCCN1CCN(C(=O)Nc2cccc(Cl)c2)CC1", "inhibition": "33% (inactive)"}
{"smiles": "Cc1cccc2[nH]c(-c3ccc(-c4cccc(CN5CCN(c6ccncc6)CC5)c4)cc3)nc12", "inhibition": "50% (active)"}
{"smiles": "CCCCc1cc(N2CCC(NC(C)=O)C2)nc(Nc2ccc(C)cc2)n1", "note": "(stereo not drawn)", "inhibition": "2% (inactive)"}
{"smiles": "CCOC(=O)CNC(=O)N(CCN(Cc1ccccc1)C(=O)NCC(=O)OCC)Cc1ccccc1", "inhibition": "9% (inactive)"}
{"smiles": "Cc1cccc2[nH]c(-c3cc(-c4cccc(Cl)c4)cnc3N)nc12", "inhibition": "32% (inactive)"}
{"smiles": "c1ccc(-c2ccc(-c3csc(Nc4ccncc4)n3)cc2)cc1", "inhibition": "30% (inactive)"}
{"smiles": "CC(C)N(CCOc1ccc2c(c1)N(C(=O)Nc1ccc(Cl)c(Cl)c1)CC2)C(C)C", "inhibition": "15% (inactive)"}
{"smiles": "Cn1c(/C=C/C(=O)NC2CCC(CCN3CCc4ccc(C#N)cc4CC3)CC2)cc2ccccc21", "note": "(stereo not drawn)", "inhibition": "15% (inactive)"}
{"smiles": "Cc1ccc(NC(=O)c2ccc3ncccc3c2)cc1OC1CCN(Cc2ccc(F)cc2)C1", "note": "(stereo not drawn)", "inhibition": "11% (inactive)"}
{"smiles": "CCc1nc(N)nc(N)c1-c1ccc(F)cc1", "inhibition": "52% (active)"}
{"smiles": "Cc1cc(NCCC(=O)NCCOc2ccccc2)nc(NCCOc2ccccc2)n1", "inhibition": "8% (inactive)"}
{"smiles": "CCNc1cc(C)nc(Nc2ccccc2)n1", "inhibition": "16% (inactive)"}
{"smiles": "Cc1cc(N(C)CCCN2CCCCC2)nc(Nc2ccc(Cl)cc2)n1", "inhibition": "7% (inactive)"}
{"smiles": "CC(C)(C)Oc1ccc(CC2NC3(C(=O)N(Cc4ccc(C(C)(C)C)cc4)c4ccccc43)C3C(=O)N(c4ccc(Br)cc4)C(=O)C23)cc1", "note": "(stereo not drawn)", "inhibition": "24% (inactive)"}
{"smiles": "Cc1ccc2[nH]c(C3CCCNC3)c(-c3ccncc3)c2c1", "note": "(stereo not drawn)", "inhibition": "10% (inactive)"}
{"smiles": "Cn1nc(-c2cccc(CNC3CCc4ccccc43)c2)c2cnc(NCCCN3CCCC3)nc21", "note": "(stereo not drawn)", "inhibition": "29% (inactive)"}
{"smiles": "Cc1ccc2c(c1)c(-c1ccccc1)c(-c1ccccc1)n2CC(O)CN1CCN(CC=Cc2ccccc2)CC1", "note": "(stereo not drawn)", "inhibition": "0% (inactive)"}
{"smiles": "O=C(CCN1CCCCC1)Nc1ccc(Nc2nccc(NCC(O)c3ccccc3)n2)cc1", "note": "(stereo not drawn)", "inhibition": "18% (inactive)"}
{"smiles": "CCc1ccc(N2C(=O)C3C(Cc4ccc(OC(C)(C)C)cc4)NC4(C(=O)N(Cc5ccccc5)c5ccc(F)cc54)C3C2=O)cc1", "note": "(stereo not drawn)", "inhibition": "9% (inactive)"}
{"smiles": "CCC[C@@H]([C@@H](CC1CCCCC1)C(=O)N[C@H](C(=O)Nc1nccs1)[C@H](C)O)N(O)C=O", "inhibition": "-4% (inactive)"}
